Records with an inconclusive call do not appear. Activity calls are given as the source filed them. Unless noted, the call rests on the fitted dose curve; in most records, active means well fitted curve in the direction sought with a large enough effect; inconclusive means small, poorly fitted or top-dose-only effect, or another doubt; inactive means no such curve, though single readings can be large; an effect the other way counts as inactive or inconclusive.
Columns and labels:
[1] = target: Alpha-galactosidase (Coffea arabica) (UniProt Q42656); assay: Counterscreen for Glucocerebrosidase Inhibitors: qHTS Assay for Coffee Bean alpha-Galactosidase at pH 4.5 (AID 957); further: series mostly up to about 77 µM
In short: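 Quantitative HTS of compounds (0.7 nM to 77 uM) against coffee bean alpha-galactosidase at pH 4.5, measuring 4-methylumbelliferone fluorescence released from 80 uM substrate.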

[2] = target: Alpha-galactosidase (Coffea arabica) (UniProt Q42656); assay: Counterscreen for Glucocerebrosidase Inhibitors: qHTS Assay for Coffee Bean alpha-Galactosidase at pH 5.9 (AID 998)
In short: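 Enzyme 2 nM + cpd (0.7 nM–77 uM titration) + 4-MU-alpha-Gal 80 uM, pH 5.9 citrate/Tween-20, RT 20 min, NaOH/glycine stop pH 10, fluor 365/440. Normalized to no-enzyme and full-activity controls; Hill-fit AC50.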

[3] = Validation screen for inhibitors of Lassa infection (AID 463096; calls by dose curve)
[4] = Inducers of the Endoplasmic Reticulum Stress Response (ERSR) in human glioma: Validation (AID 504836)
In short: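 Stably transfected U87-MG glioma cells carrying a GRP78-based luciferase sensor; 16 h compound incubation. Luminescence end-point read 10 min after Bright-Glo addition at room temperature.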

[5] = qHTS for Inhibitors of the Functional Ribonucleoprotein Complex (vRNP) of Lassa (LASV) Arenavirus: LASV Primary Screen - GLuc reporter signal (AID 1347082; calls by dose curve; tested in HEK293 reporter line; further: series mostly up to about 57 µM; nearly all actives have a fitted effect of over 60% in size)
[6] = qHTS for Inhibitors of the Functional Ribonucleoprotein Complex (vRNP) of Lassa (LASV) Arenavirus: Viability assay - alamar blue signal for LASV Primary Screen (AID 1347083; calls by dose curve; tested in HEK293 reporter line; further: series mostly up to about 57 µM; nearly all actives have a fitted effect of over 80% in size)
[7] = qHTS for Inhibitors of the Functional Ribonucleoprotein Complex (vRNP) of Lymphocytic Choriomeningitis Arenaviruses (LCMV): Viability assay - alamar blue signal for LCMV Primary Screen (AID 1347085; calls by dose curve; tested in HEK293 reporter line; further: series mostly up to about 57 µM; nearly all actives have a fitted effect of over 80% in size)
[8] = target: Nucleoprotein (Lymphocytic choriomeningitis virus (strain Armstrong)) (UniProt P09992); assay: qHTS for Inhibitors of the Functional Ribonucleoprotein Complex (vRNP) of Lymphocytic Choriomeningitis Arenaviruses (LCMV): LCMV Primary Screen - GLuc reporter signal (AID 1347086; calls by dose curve; further: series mostly up to about 57 µM; nearly all actives have a fitted effect of over 70% in size)

Measured: Potency

Nucleoprotein (Lymphocytic choriomeningitis virus (strain Armstrong)), sequence (P09992 whole entry, looked up): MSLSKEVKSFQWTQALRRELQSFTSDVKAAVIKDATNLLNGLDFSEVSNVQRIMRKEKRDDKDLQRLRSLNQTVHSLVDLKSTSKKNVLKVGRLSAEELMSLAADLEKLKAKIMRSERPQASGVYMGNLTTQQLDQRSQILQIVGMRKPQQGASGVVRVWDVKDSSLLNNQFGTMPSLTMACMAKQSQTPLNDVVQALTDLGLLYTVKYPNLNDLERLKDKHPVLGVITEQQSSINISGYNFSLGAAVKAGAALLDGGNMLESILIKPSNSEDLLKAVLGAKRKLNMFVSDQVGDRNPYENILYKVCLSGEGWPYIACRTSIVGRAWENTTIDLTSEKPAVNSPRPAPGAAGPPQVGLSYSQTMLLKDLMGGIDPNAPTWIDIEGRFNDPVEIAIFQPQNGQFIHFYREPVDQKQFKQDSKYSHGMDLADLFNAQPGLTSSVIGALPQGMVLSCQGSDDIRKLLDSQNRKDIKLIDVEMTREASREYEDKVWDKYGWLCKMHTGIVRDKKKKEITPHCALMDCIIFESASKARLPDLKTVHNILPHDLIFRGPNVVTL
Alpha-galactosidase (Coffea arabica), sequence (Q42656 whole entry, looked up): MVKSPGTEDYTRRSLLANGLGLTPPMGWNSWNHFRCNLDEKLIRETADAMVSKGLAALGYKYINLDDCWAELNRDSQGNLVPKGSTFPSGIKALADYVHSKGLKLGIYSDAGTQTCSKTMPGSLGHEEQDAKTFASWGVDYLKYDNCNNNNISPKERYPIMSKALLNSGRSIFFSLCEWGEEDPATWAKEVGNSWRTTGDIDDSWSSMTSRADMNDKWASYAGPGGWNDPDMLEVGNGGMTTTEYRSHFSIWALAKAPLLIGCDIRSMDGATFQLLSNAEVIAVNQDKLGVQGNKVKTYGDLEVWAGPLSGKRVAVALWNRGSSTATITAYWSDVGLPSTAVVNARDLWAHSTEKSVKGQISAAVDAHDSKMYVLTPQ

N[C@@H](Cc1cnc[nH]1)C(=O)O
inactive: all assays above

C=CC[C@H](N)C(=O)O
inactive: all assays above

O=C(O)c1cc2cc(Cc3cccnc3)ccc2o1
inactive: all assays above

O=c1[nH]c2ccccc2c2ccccc12
inactive: all assays above

O=C(O)CC[C@@H](C(=O)O)N1C(=O)c2ccccc2C1=O
inactive: all assays above

COc1ccccc1N1CCN(CCCCN2C(=O)c3ccccc3C2=O)CC1
inactive: all assays above

CN(C)C(N)=NCCC[C@H](N)C(=O)O
inactive: all assays above

Cc1nc(N=Nc2ccc(S(=O)(=O)O)cc2S(=O)(=O)O)c(COP(=O)(O)O)c(C=O)c1O
inactive: all assays above

C[N+](C)(C)CC=O
inactive: all assays above

NCCS(=O)O
inactive: all assays above

O=c1ccc2c(OCCCCc3ccccc3)c3ccoc3cc2o1
inactive: all assays above

N#C/C(=C\c1c[nH]c2ccccc12)C(=O)c1ccc(O)c(O)c1
inactive: all assays above

O=C(OCCN1CCOCC1)C1(c2ccccc2)CCCCC1
inactive: all assays above

O=C(O)c1cc(=O)c2ccccc2[nH]1
inactive: all assays above

CC(N)=O
inactive: all assays above

CN1CCN(c2nc3cc(C(F)(F)F)ccc3n3cccc23)CC1
inactive: all assays above

C[N+](C)(CCCCCC[N+](C)(C)CCCN1C(=O)c2cccc3cccc(c23)C1=O)CCCN1C(=O)c2cccc3cccc(c23)C1=O
inactive: all assays above

NCCCNCCCCNCCCN
inactive: all assays above

Nc1ccc(-c2nc3ccc(-c4nc5ccc(N)cc5[nH]4)cc3[nH]2)cc1
inactive: all assays above

CC(=O)SCC[N+](C)(C)C
inactive: all assays above

Cn1c(=O)[nH]c2ncn(C)c2c1=O
inactive: all assays above

[Li+]
inactive: all assays above

Nc1ccc(-c2ccc3ccccc3n2)cc1
inactive: all assays above

c1ccc(-c2ccccn2)nc1
inactive: all assays above

COc1ccc(C(=O)NCc2cccnc2)cc1C(=O)NCc1cccnc1
inactive: all assays above

CSC(=N)N
inactive: all assays above

COc1ccccc1N1CCN(CCN(C(=O)c2ccc(F)cc2)c2ccccn2)CC1
inactive: all assays above

CCCCCCCC/C=C\CCCCCCCC(=O)NCCO
inactive: all assays above

NC1(C(=O)O)CCCCC1
inactive: all assays above

Source: PubChem BioAssay (NCATS)
